Hits are enriched below; roughly 12% of the tested compounds scored in any of these assays.
JMJD2A Tudor: inhibitors of human JMJD2A Tudor domain | O75164 | AlphaScreen JMJD2A-Tudor / H3K4me3 peptide binding | Potency, µM (highest dose often 114 µM), usual class: inhibitors | 390,000 tested, 4.4% active; further: nearly all actives have a fitted effect of over 50% in size
Target sequence (O75164 whole entry, looked up, the tested form may be a part): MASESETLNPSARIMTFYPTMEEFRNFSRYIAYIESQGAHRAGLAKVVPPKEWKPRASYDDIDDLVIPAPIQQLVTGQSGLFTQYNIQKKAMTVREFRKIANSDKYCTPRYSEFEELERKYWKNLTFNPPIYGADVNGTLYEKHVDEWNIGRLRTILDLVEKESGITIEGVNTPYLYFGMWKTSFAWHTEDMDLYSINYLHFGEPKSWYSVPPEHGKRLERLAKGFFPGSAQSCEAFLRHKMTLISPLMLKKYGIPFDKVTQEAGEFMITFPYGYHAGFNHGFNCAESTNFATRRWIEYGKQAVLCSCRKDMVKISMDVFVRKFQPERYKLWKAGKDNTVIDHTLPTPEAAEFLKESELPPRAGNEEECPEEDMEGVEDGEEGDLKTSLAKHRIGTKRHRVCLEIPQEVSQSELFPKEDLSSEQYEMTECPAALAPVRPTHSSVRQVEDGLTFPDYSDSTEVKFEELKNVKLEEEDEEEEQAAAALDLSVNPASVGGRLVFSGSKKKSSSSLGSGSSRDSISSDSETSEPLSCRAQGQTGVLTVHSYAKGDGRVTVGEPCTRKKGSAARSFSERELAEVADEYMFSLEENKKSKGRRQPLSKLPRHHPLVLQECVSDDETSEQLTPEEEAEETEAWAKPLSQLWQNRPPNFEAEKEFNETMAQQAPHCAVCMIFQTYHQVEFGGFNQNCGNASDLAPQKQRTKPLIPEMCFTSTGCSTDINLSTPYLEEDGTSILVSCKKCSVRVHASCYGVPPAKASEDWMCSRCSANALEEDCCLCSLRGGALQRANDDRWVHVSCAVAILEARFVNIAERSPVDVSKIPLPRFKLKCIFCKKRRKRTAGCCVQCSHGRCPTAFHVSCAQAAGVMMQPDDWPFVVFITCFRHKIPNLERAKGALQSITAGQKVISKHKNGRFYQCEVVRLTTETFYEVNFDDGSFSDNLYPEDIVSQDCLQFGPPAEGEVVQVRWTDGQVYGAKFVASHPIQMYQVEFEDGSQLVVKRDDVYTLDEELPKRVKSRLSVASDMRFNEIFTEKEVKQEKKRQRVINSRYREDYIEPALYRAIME
G9a block: G9a (human) methyltransferase inhibition; G9a H3K9 monomethylation, AlphaScreen, 2 h; Potency, µM (highest dose often 102 µM), actives largely listed as inhibitors; 350,000 tested, 8.8% active; further: nearly all actives have a fitted effect of over 75% in size
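AlphaScreen detection with an anti-monomethyl H3K9 antibody quantified product after a 2 h room-temperature reaction containing 500 nM biotinylated H3K9 peptide, 20 µM SAM and 20 nM enzyme, which had been preincubated 15 min with compound.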
Sfp PPTase inh: inhibitors of Bacillus subtilis Sfp phosphopantetheinyl transferase | Q9F4F7 | Biochemical Sfp PPTase activity, qHTS | Potency, µM, usual class: inhibitors | 310,000 tested, 3.5% active;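 further: the enzyme is Sfp with the accession as filed and its product quenches rhodamine fluorescence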
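Fluorescence-quenching assay: 15 nM Sfp-PPTase preincubated 15 min at room temperature with compound, then 5 uM rhodamine-CoA and 12.5 uM BHQ-2-labelled YbbR peptide added. Fluorescence (ex 525/em 598 nm) read at start and after 30 min; difference gives rate.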
HP1b chromo inh: inhibitors of HP1-beta chromodomain binding to methylated histone tails. P83916. AlphaScreen HP1-beta / biotin-H3K9me3 peptide binding. Potency, µM (doses to about 114 µM), most hits filed as inhibitors. 390,000 tested, 0.56% active; further: nearly all actives have a fitted effect of over 70% in size
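Compound inhibition of the preformed complex between 50 nM HP1-beta and 50 nM biotinylated H3K9me3 peptide was read by AlphaScreen. Buffer was PBS pH 7.4 with 0.01% Tween-20. Incubations ran 30 min at room temperature, with 10 ug/mL donor/acceptor beads.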
BAZ2B inh: inhibitors of human BAZ2B bromodomain | Q9UIF8 | AlphaScreen BAZ2B-H3K14Ac peptide displacement | Potency, µM (series often up to 114 µM), usual class: inhibitors | 360,000 tested, 4.4% active; further: nearly all actives have a fitted effect of over 60% in size
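AlphaScreen displacement: compounds (up to 110uM) incubated 30 min at room temperature with a preformed 50 nM BAZ2B/50 nM biotinylated H3K14Ac peptide complex in PBS pH 7.4 with Tween-20. Donor and acceptor beads at 10 ug/mL final added, 20 min light-protected before reading.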
PLK1 PBD inh: inhibitors of human PLK1 polo-box domain binding; P53350; Plk1 PBD binding of FITC phosphopeptide, fluorescence polarization; Potency, µM, actives largely listed as inhibitors; 360,000 tested, 2.8% active; AID 720504; further: series mostly up to about 57 µM; nearly all actives have a fitted effect of over 65% in size
Hits are given with their value; 0 = inactive; ? = inconclusive; - = no result given; ! = not confirmed by another sample; [ ] = remark or other dose. The call rests on the fitted dose curve; in most records, active means well fitted curve in the direction sought with a large enough effect; inconclusive means small, poorly fitted or top-dose-only effect, or another doubt; inactive means no such curve, though single readings can be large; an effect the other way counts as inactive or inconclusive.

SMILES	JMJD2A Tudor	G9a block	Sfp PPTase inh	HP1b chromo inh	BAZ2B inh	PLK1 PBD inh
COc1ccc(/C=N/NC(=O)c2ccc(O)cc2O)cc1CSc1ccccn1	?	50.1µM	0	?	56.2µM	0
COc1ccc(OC)c(NC(=O)CSc2nnc(Cc3cccn3C)n2-c2ccc(F)cc2)c1	0	?	0	0	50µM	0
Cc1ccccc1OCC(=O)NCC(c1ccc(Cl)cc1)N1CCOCC1 (stereo unspecified)	0	0	-	0	0	-
N[C@@H](COP(=O)(O)O)C(=O)O	-	0	40µM!	-	-	-
COc1ccc(CNC(=O)Cn2c(=O)oc3cc(S(=O)(=O)NCc4ccccc4)ccc32)cc1	0	0	-	0	0	-
CCCn1c(N2CCN(C(=O)Nc3ccc(Cl)cc3)CC2)nc2ccccc21	100µM	0	0	0	0	0
O=c1onc(-c2ccccc2)n1Cc1ccc([N+](=O)[O-])cc1	-	-	-	-	-	0
C=CCc1cc(Cl)ccc1OC(=O)Nc1cccc(Cl)c1	0[11.4 µM]	0	0	0	0	0
COCC(=O)N1CCC2(CC1)CN(c1ccc(-c3ccccc3)cc1)C2	-	0[12.7 µM]	0	-	-	-
Cc1ccc(S(=O)(=O)CCC(=O)N(CCCN2CCOCC2)c2nc3ccccc3s2)cc1	0	45µM	-	0	0	0
COc1ccc(C(=O)c2coc3c2C(=O)C(=O)c2ccccc2-3)cc1	?	-	32µM	?	25µM	?
CC1=C(C(N)=O)C(c2ccc(C)cc2)n2nc(SCc3ccccc3)nc2N1 (stereo unspecified)	0	0	-	0	0	-
O=C(Nc1cccc(Cl)c1)c1cccc(N2C(=O)C3CC=CCC3C2=O)c1 (stereo unspecified)	0	79µM	0	?	?	0
C/C(CCN1CCCCc2nc(C)c(C)cc21)=N\OC[C@@H](O)COCc1ccco1	-	-	0	-	-	-
CCc1ccc(-n2c(=O)c3c4c(sc3n(Cc3cc(=O)n5c(C)cccc5n3)c2=O)CCC4)cc1	0	0	-	0	0	-
CCN1/C(=C/c2ccc3cccc(C)c3[n+]2CC)Sc2ccccc21	0	50µM	8.9µM	0	50µM	0
O=C(CSc1ccccn1)Nc1ccc(N2CCOCC2)cc1	?	32µM	0	0	0	?
CC(C)(C)N1CC23C=CC(C[C@@H]2C1=O)O3 (stereo partly specified)	0	0[2.33 µM]	-	0	0	0
CCOC(=O)c1ccc2[nH]c3c(c2c1)CN(C)CC3	0	0	0	0	0	0
Cc1cnc(NC(=O)CCCc2nc3ccccc3s2)s1	0	35µM	40µM	0	0	?
Cn1c(N)c(C(=O)Nc2cccc(Cl)c2)c(=O)n(C)c1=O	0	0	0	0	0	0
Cc1cc2c(s1)c1cnn(Cc3c(F)c(F)c(C)c(F)c3F)c(=O)c1n2C	0	-	-	-	-	-
O=C(CCc1ccccc1O)N/N=C/c1ccc(Sc2cccc3cccnc23)o1	0	0[12.7 µM]	0	?	0	0
O=C(NNC(=S)NC(=O)c1ccccc1)c1ccc([N+](=O)[O-])cc1	0	0[0.501 µM]	?	0	0	27µM
Cc1cccc(OCCCN2CCOCC2)c1C	25µM	-	0	?	?	0
SMILES	JMJD2A Tudor	G9a block	Sfp PPTase inh	HP1b chromo inh	BAZ2B inh	PLK1 PBD inh
CC(=O)Nc1ccc(NC(=O)CS(=O)(=O)c2cn(CC(=O)N3CCCC3)c3ccccc23)cc1	0	39.8µM	0	0	0	0
COc1ccc(CCNC(=O)c2ccc3c(c2)N(Cc2ccc(F)cc2)CCS3)cc1OC	?	?	0	0	0	30µM
CC(c1ccco1)N(C(=O)c1ccccc1NS(=O)(=O)c1cc([N+](=O)[O-])ccc1Cl)c1ccccn1 (stereo unspecified)	25.1µM	3.98µM	?	0	79.4µM	0
COC(=O)CNC(=O)C(C)(C)Oc1ccc(Cl)cc1	0[11.4 µM]	0	0	0	0	0
Cc1c(Br)c([N+](=O)[O-])nn1CC(=O)Nc1sc2c(c1C(=O)OC(C)C)CCCC2	0	?	0	0	0	19µM
COc1ccc(C(=O)O)cc1COc1ccc(NC(C)=O)cc1	0	-	-	-	-	-
O=S(=O)(CCCc1ccccc1)c1ncn[nH]1	0	0	0	0	0	0
CC(C)(C)Nc1oc(-c2ccccc2)nc1-c1cccc2ccccc12	-	-	0	-	-	-
Cc1cnc(CNc2ncncc2-c2cccnc2)cn1	-	0[0.501 µM]	0	-	-	-
COC(=O)c1nnc(-c2ccccc2)c(-c2ccccc2)n1	0	32µM	0	0	0	0
CCOC(=O)c1c(NC(=O)COc2ccc(Cl)cc2C)sc2c1CCCCC2	0	6.3µM	-	?	0	-
Cc1cc(C)c2sc(N(CCN(C)C)C(=O)c3ccc4ccccc4c3)nc2c1	22µM	35µM	0	0	?	0
Cc1c(C(=O)N2CCN(c3ccccc3)CC2)sc2nc3n(c(=O)c12)CCC3	0	0	0	0	0	0
CN1CCC(N(C)C(=S)NC(=O)c2cc(-c3cccc(Br)c3)nc3ccccc23)CC1	12.6µM	?	0	0	?	21.2µM
CC(/C=C1\N=C(SCc2ccccc2)SC1=O)=C\c1ccccc1	?	0	0	0	0	0
CCO[C@H](c1cc(OC)cc([N+](=O)[O-])c1OC)[C@H](C)/C=C\CC(=O)OC	-	-	0	-	-	-
CCOC(=O)C1CCN(C(=O)CN2c3ccc(CC)cc3-c3ccccc3S2(=O)=O)CC1	0	0	-	0	0	-
CCN1CCN(CCCNC(=O)Cn2nc(C)n3c(cc4c(OC)cccc43)c2=O)CC1	0	0	-	0	0	-
S=c1nc[nH]c2c1[nH]c1ccc(Cl)cc12	4.47µM	1.41µM	0	0	0	?
COc1ccc(NC(=O)c2cc(C3CCCCN3C(=O)c3cc(C(C)(C)C)nn3C)on2)c(C)c1 (stereo unspecified)	-	-	-	-	-	0
O=[N+]([O-])c1ccc(/C=N\N2CCN(Cc3ccccc3Cl)CC2)cc1	-	-	-	-	-	0
Cc1n[nH]c(=S)n1-c1ccc(Cl)cc1	2.5µM	?	0	0	0	?
CC1(c2ccccc2)NC(=O)N(CC(=O)Nc2ccc(S(=O)(=O)Nc3ncccn3)cc2)C1=O (stereo unspecified)	0	0[2.33 µM]	-	0	0	0
CN(C)c1ccc(Nc2nc(N)c3ccccc3n2)cc1	40µM	10µM	25µM	32µM	14µM	0
CCOC(=O)c1sc(/N=C/c2ccc(O)cc2O)cc1C	?	22.4µM	0	0	0	0
Fc1ccc(C(Nc2ccccn2)c2c[nH]c3ccccc23)cc1 (stereo unspecified)	?	40µM	0	0	0	8.4µM
CC1(C)CC(=O)c2sc(NC(=O)c3ccccc3)nc2C1	-	-	0	-	0	-
CCc1ccc(S(=O)(=O)NC(=S)Nc2ccccc2)cc1	0	17.8µM	15.8µM	0	0	26.7µM
